The list is not random: actives were taken first. Their share in the collection is about 3.2%.
NCF1 inh – p47phox/p22phox peptide binding inhibitors, primary screen, biochemical, uHTS, NADPH oxidase regulatory subunit. actives 0.53% (n = 220,000). AID 1274, 2008. inhibition, % at 24.7 µM. fluorescence polarization, 2 h. Neutrophil cytosol factor 1 (Homo sapiens), P14598;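 active = inhibition above about 30%, limit read from the data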
Target sequence (P14598 whole entry, looked up): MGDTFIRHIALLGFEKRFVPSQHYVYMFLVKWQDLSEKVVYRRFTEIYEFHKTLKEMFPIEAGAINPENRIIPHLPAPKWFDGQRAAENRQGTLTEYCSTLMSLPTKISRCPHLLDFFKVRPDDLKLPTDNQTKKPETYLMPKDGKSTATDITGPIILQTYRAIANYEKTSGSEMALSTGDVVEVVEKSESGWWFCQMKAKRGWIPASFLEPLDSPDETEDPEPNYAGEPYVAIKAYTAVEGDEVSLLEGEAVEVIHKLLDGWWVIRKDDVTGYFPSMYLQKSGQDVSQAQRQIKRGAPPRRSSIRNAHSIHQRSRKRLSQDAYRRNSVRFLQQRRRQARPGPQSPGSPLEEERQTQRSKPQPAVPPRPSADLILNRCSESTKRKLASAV
14-3-3 Bad inh – inhibitors of 14-3-3 zeta/Bad binding, primary screen, biochemical, TR-FRET, bovine 14-3-3 zeta. 14-3-3 protein zeta/delta (Bos taurus), P63103. TR-FRET 14-3-3zeta/Dy647-pBad peptide displacement, 1 h. inhibition, % at 21.7 µM. actives 0.71% (n = 220,000). AID 781, 2007;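 active = inhibition above about 70%, limit read from the data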
Target sequence (P63103 whole entry, looked up): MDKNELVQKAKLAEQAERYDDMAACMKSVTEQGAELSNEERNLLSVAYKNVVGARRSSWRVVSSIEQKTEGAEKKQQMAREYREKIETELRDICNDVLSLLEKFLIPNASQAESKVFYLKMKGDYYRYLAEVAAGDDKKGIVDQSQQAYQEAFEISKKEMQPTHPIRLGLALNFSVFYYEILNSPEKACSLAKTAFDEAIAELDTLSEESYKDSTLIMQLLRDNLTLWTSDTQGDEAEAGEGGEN
Mcl-1 Bim block – inhibitors of Bim peptide binding to Mcl-1, primary screen, biochemical, bead-based flow cytometry, multiplex | Induced myeloid leukemia cell differentiation protein Mcl-1 (Homo sapiens), Q07820 | Bim peptide-Mcl-1 binding | inhibition, % at 10 µM | actives 0.1% (n = 190,000) | AID 1009, 2008; in the data active = inhibition above about 40%
Mcl1 Noxa PPI – Mcl-1/Noxa binding inhibitors, primary screen, biochemical, TR-FRET, 1536-well. Induced myeloid leukemia cell differentiation protein Mcl-1 (Homo sapiens), Q07820. inhibition, % at 21.7 µM. actives 1.5% (n = 220,000). TR-FRET Mcl-1/Noxa peptide binding, 2 h. AID 1022, 2008;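 active = compounds that cut the protein-peptide binding signal by more than 50% relative to plate controls in a single-dose test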;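 note: His-tagged Mcl-1 with rhodamine Noxa BH3 peptide and terbium anti-His antibody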
Mcl1-Bid inh – Mcl-1/Bid binding inhibitors, primary screen, biochemical, TR-FRET, 1536-well; actives 0.97% (n = 220,000); Induced myeloid leukemia cell differentiation protein Mcl-1 (Homo sapiens), Q07820; TR-FRET Mcl-1/Bid-Dy647 peptide binding; inhibition, % at 21.7 µM; AID 1021, 2008;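 active = compounds that cut the binding signal by more than half at the single screening dose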;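 note: His-tagged Mcl-1 with europium anti-His antibody binding Bid BH3 peptide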
Of the large screens only hits and unclear results are named; the others gave an inactive call; ! = repeats disagree.

Cc1cc(S(=O)(=O)NCC(C)C)ccc1OCC(=O)N1CCN(Cc2ccccc2)CC1	none
Cc1ccc(-c2ccc(=O)n(CC(=O)N3CCC4(CC3)OCCO4)n2)cc1	none
c1ccc2c(c1)CNc1ccccc1O2	none
C#CCNc1ccncc1S(=O)(=O)NC(=O)NC(C)C	none
CCN(CC)c1ccc(CN2CC=C(c3ccc(F)cc3)CC2)cc1	14-3-3 Bad inh 77
CN(C)c1ccc(/C=C/[N+](=O)[O-])cc1	NCF1 inh 43
CCN1CCN(Cc2cc(Br)cc(Br)c2O)CC1	14-3-3 Bad inh 78
CN1C(=O)/C(=C\c2ccc(N3CCCCCC3)cc2)C(=O)NC1=S	none (no result: Mcl-1 Bim block)
COc1ccc(N/N=C/c2c(O)n(-c3ccc(C)c(C)c3)c(=O)[nH]c2=O)cc1	none
CCC(C)n1c(O)c(C=Nc2cccc(C(F)(F)F)c2)c(=O)[nH]c1=S (stereo not given)	none
COc1cc(N2CCOCC2)ccc1C=C1C(=O)NC(=O)NC1=O	Mcl-1 Bim block 42
CCC1(c2ccccc2)C(=O)N(COC)C(=O)N(COC)C1=O	Mcl1 Noxa PPI 52
O=c1c2ccccc2nc(-c2ccccc2)n1-c1ccccc1	none (no result: Mcl-1 Bim block)
CCOc1cc(C=C2C(=O)NC(=O)NC2=O)ccc1OCC(=O)N1CCOCC1	none
CCCCNC(=O)NC(C(N)=O)P(=O)(OCC)OCC (stereo not given)	none (no result: Mcl-1 Bim block)
COc1cc2nc(N3CCN(C(=O)c4ccco4)CC3)nc(N)c2cc1OC	Mcl1 Noxa PPI 58!, Mcl1-Bid inh 67!
CNCCc1nc(N)n[nH]1	none
C=CCn1c(O)c(C(CC)=Nc2cccc(C(F)(F)F)c2)c(=O)[nH]c1=O	none (no result: Mcl-1 Bim block)
C=CCC1(CN2CCCCCC2=O)C(=O)NC(=O)NC1=O	Mcl1-Bid inh 61
c1ccc(-c2nc(N3CCOCC3)s[n+]2-c2ccccc2)cc1	NCF1 inh 41
CC(C)N1OC2CC1c1nc3ccccc3n1C2 (stereo not given)	none (no result: Mcl-1 Bim block)
CC(C)C(C)(NC(=O)c1cccn(Cc2ccc3c(c2)OC(F)(F)O3)c1=O)C(N)=O (stereo not given)	none
O=c1c2ccccc2[se]n1-c1ccccc1	NCF1 inh 85
CN1CCCCC1c1ccc(-c2cccnc2)nc1 (stereo not given)	Mcl1-Bid inh 70
CCCCCCN=C(C)c1c(O)n(Cc2ccccc2)c(=O)[nH]c1=O	none
Cc1ccc(-n2c(O)c(/C=N/Nc3ccccc3)c(=O)[nH]c2=O)cc1C	NCF1 inh 40 (no result: Mcl-1 Bim block)
O=C(C1CC(=O)N(C2CCCCCCC2)C1)N1CCC2(CC1)OCCO2 (stereo not given)	NCF1 inh 35
O=C(CCc1nc(-c2ccccc2F)no1)N1CCC2(CC1)OCCO2	none
O=C(Cc1ccccc1)N1CCN(CC2CC3C=CC2C3)CC1 (stereo not given)	none
CC(=O)N1CN2CN(C1)CN(C(C)=O)C2	none
CC(C)OC1CCCC(O)C1CC(=O)O (stereo not given)	none (no result: Mcl-1 Bim block)
CN1CCN(C(=O)COc2ccc(S(=O)(=O)NCc3ccccc3)cc2Cl)CC1	14-3-3 Bad inh 75
C/C=C1/CC(C)C(C)(O)C(=O)OCC2CCN3CCC(OC1=O)C23 (stereo not given)	none
O=C(Cc1ccccc1)N1CCN(CC2CC=CCC2)CC1 (stereo not given)	14-3-3 Bad inh 77
CCOc1ccc(C2CC(c3c(O)n(C)c(=O)n(C)c3=O)=NN2)cc1 (stereo not given)	NCF1 inh 61 (no result: Mcl-1 Bim block)
CN1C(=O)N(C)C(=O)C2(Cc3cc(N)ccc3N3CCN(c4ccccc4F)CC32)C1=O (stereo not given)	14-3-3 Bad inh 82, Mcl1 Noxa PPI 57, Mcl1-Bid inh 91
CCN(CC)c1ccc(/C=N/c2sc3c(c2C#N)C2CCN3CC2)c(O)c1	NCF1 inh 74
CCCCOc1ccc(CN2CCN(CC)CC2)cc1	14-3-3 Bad inh 86
NP(=O)(Oc1ccc(Cl)cc1)Oc1ccc(Cl)cc1	none
CC(C)c1oc(=O)cc2c1[C@@H](O)[C@H]1OC(=O)[C@@]3(C)C[C@@H](O)[C@@H](O)[C@@]2(C)C13 (stereo not given in full)	none
Cc1c(N=Cc2c(O)n(CCc3ccc(F)cc3)c(=O)[nH]c2=O)c(=O)n(-c2ccccc2)n1C	none
CCC(C)N1C(=O)/C(=C\c2cc3c4c(c2)CCCN4CCC3)C(=O)NC1=S (stereo not given)	NCF1 inh 63
CCC(C)N1C(=O)/C(=C\c2ccc(N3CCCCCC3)cc2)C(=O)NC1=S (stereo not given)	NCF1 inh 56
CC(C)c1ccc(-n2c(O)c(C=NC(CCS(C)=O)C(=O)O)c(=O)[nH]c2=S)cc1 (stereo not given)	none (no result: Mcl-1 Bim block)
Cc1ccc(-c2nc(CS(=O)CC(=O)N3CCC4(CC3)OCCO4)c(C)o2)cc1 (stereo not given)	Mcl1-Bid inh 85
C=C1[C@@H](C)[C@H]2[C@H](Cc3ccccc3)NC(=O)[C@]23OC(=O)/C=C/[C@H](O)CCC[C@@H](C)C/C=C/[C@H]3[C@@H]1O	NCF1 inh 31
CCOc1cc(C=C2C(=O)NC(=O)NC2=O)ccc1OS(=O)(=O)c1ccccc1	Mcl1 Noxa PPI 60
C=CCC1(CN2CCCC2=O)C(=O)NC(=O)NC1=O	none
CC(Cc1ccccc1)[n+]1cc(/N=C(\[O-])N(C)C)on1 (stereo not given)	14-3-3 Bad inh 85
COC(=O)c1c(C)[nH]c(C(=O)C(C)[N+]23CCN(CC2)CC3)c1C (stereo not given)	14-3-3 Bad inh 81, Mcl1-Bid inh 74
O=c1[nH]c(O)c(/C=C2/C=CC(c3cc(Cl)ccc3Cl)=N2)c(=O)[nH]1	NCF1 inh 50, Mcl1-Bid inh 67 (no result: Mcl-1 Bim block)
CN1c2ccccc2Oc2ccccc21	Mcl1 Noxa PPI 69
Fc1ccc2c(c1)nnn2C1CCN(Cc2nnnn2CCc2ccccc2)CC1	14-3-3 Bad inh 76
CCCCCCCCCOc1ccc2[nH]cc(CCN)c2c1	NCF1 inh 92
O=C1CN(C(=O)COC(=O)Cc2ccccc2)c2ccccc2N1	none
O=C1Nc2ccccc2C1Cc1nc2ccccc2c(=O)n1-c1ccccc1 (stereo not given)	Mcl1-Bid inh 54 (no result: Mcl-1 Bim block)
CC/C(=N\N1CCCCCC1)c1c(O)n(-c2ccc(C)cc2)c(=O)[nH]c1=O	none
O=S(=O)(c1ccc(Cl)cc1)N1CCCC1c1cccnc1 (stereo not given)	none (no result: Mcl-1 Bim block)
COc1ccc(NC2=NC(C)(C)CS2)cc1	none
C[C@]12CC[C@@H]3c4ccc(O)c(O)c4CC[C@H]3[C@@H]1CC[C@@H]2O	Mcl1 Noxa PPI 64
O=c1[nH]c(O)c(N=Nc2cc([N+](=O)[O-])ccc2O)c(=O)[nH]1	none

Bioassay records: PubChem BioAssay, several laboratories
